The list is not random: actives were taken first. Their share in the collection is about 2.4%.
D2 PAM-1 = human D2 receptor positive allosteric modulation. P14416. potentiation, % (no concentration beside the values). AID 624464. DiscoveRx D2 beta-arrestin cells, luminescence, 90 min; 100% = 57 uM dopamine signal. 360,000 tested, 0.23% active; in the data active = potentiation above about 50%
Target sequence (P14416 whole entry, looked up): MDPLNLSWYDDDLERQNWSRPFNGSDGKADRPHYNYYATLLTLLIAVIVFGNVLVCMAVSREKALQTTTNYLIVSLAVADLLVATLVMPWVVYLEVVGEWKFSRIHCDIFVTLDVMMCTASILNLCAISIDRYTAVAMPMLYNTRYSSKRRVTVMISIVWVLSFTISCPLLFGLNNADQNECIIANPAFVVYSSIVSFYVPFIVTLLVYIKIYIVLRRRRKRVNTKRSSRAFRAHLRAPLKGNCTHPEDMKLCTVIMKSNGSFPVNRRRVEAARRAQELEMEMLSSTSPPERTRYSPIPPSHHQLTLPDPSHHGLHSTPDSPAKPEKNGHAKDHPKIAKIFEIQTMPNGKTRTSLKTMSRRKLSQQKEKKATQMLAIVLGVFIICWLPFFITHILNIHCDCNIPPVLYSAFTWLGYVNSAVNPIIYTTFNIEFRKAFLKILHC
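D2 cells co-treated with compound plus 50 nM dopamine (EC20) for 90 min at 37 deg C to detect potentiation. Beta-arrestin recruitment was read as enzyme-fragment luminescence after 1 h at ambient temperature. Full response was set by 57 uM dopamine.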
D2 ag-1 = D2 dopamine receptor (human) agonism. P14416. activation, % at 2 µM. HEK293 T-REx D2 cells, calcium flux agonist mode. 340,000 tested, 0.53% active. AID 485358;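 active = activation over 3 SD above normal in the single-dose calcium agonist read, cut at about 30% in these data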; also: 0% is about no effect
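Agonism scored from kinetic calcium signal (1 read/sec, 180 s) following compound pin transfer, after a 10 s baseline. Cells: HEK293 Trex line expressing inducible D2 receptor coupled to calcium, dye-loaded after overnight culture at 30 C.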
D2 ag-2 = activates the human D2 dopamine receptor | activation, % (concentration not given with the values) | DiscoveRx PathHunter D2 beta-arrestin, luminescence, 90 min; 100% = 57 uM dopamine signal | 360,000 tested, 0.084% active; in the data active = activation above about 40%
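Agonist mode: compounds alone added to overnight-plated D2 PathHunter cells for 90 min at 37 C, with 57 uM final dopamine (EC100) defining full response. Beta-arrestin recruitment detected by chemiluminescent reagent, read after 1 h at ambient temperature.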
D2 antagonist = antagonists of human D2 dopamine receptor; P14416; inhibition, % at 10 µM; 340,000 tested, 2% active; AID 485344; HEK293 TREx D2 cells, calcium flux, dopamine EC80; in the data active = inhibition above about 30%; inactive = below that, where a call was filed; also: 0% is about no effect
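Antagonism is scored as inhibition of an EC80 dopamine-evoked calcium signal in a force-coupled, tetracycline-inducible HEK293 T-REx D2 line, with compound present 180 s before agonist.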
D2 PAM-2 = positively modulates the human D2 dopamine receptor allosterically | P14416 | HEK293 T-REx D2, calcium flux, EC20 dopamine potentiation | potentiation, % at 10 µM | 340,000 tested, 0.34% active | AID 485347;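 active = potentiation over 3 SD above the plate norm, cut at about 30% in these data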; also: 0% is about no effect
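Potentiation of an EC20 dopamine calcium response measured kinetically over 180 s, after a preceding 180 s compound-only read flagging agonists. Cells: inducible Hek293 Trex D2 line, 4000/well, cultured overnight at 30 C before dye loading.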
The depositor's hits bear a star; ? = inconclusive; . = no result given.

SMILES	D2 PAM-1	D2 ag-1	D2 ag-2	D2 antagonist	D2 PAM-2
CC(=O)NCC(=O)N(Cc1ccco1)C1(C(=O)NC2CCCCC2)CCCCC1	-18	1	-5	73*	0
Cc1cccc(N2CC(c3nc4ccc(C)cc4[nH]3)CC2=O)c1 (centres undefined)	.	0	.	.	.
CCN(CC(=O)Nc1cc(Cl)ccc1C)C(=O)CCOc1ccccc1C	-36	0	-3	31*	-14
Cc1ccc([C@@H]2CC=C(C(=O)O)[C@H](c3cccc(F)c3)N2S(=O)(=O)c2ccccc2C)cc1	.	.	0	.	.
Cc1ccc(S(=O)(=O)N(C)C)cc1NC(=O)Nc1ccccc1F	-14	-1	-3	64*	-27
CCC(C)(C)NC(=O)c1ccc2c(c1)N(CC(=O)NC1CCCC1)C(=O)C(C)(C)O2	-12	-1	-6	62*	-31
Cc1cc(Nc2cccc([N+](=O)[O-])c2)n2c(nc3ccccc32)c1C#N	16	4	-1	35*	8
N#Cc1ccc(COc2cccc3cccnc23)cc1	0	0	1	-7	31*
CCOC(=O)C1(CCc2ccccc2)CCN(C(=O)CN2CCOC2=O)CC1	-1	0	-2	37*	13
O=C(c1cccnc1)N1CCN(Cc2ccc3c(c2)OCO3)CC1	-19	0	-2	-7	-4
COc1ccccc1Nc1nc(-c2sc(N)nc2C)cs1	-17	0	1	38*	8
CCCC#Cc1ccc2c(c1)O[C@H](CN(C)C(=O)CC1CC1)[C@H](C)CN([C@@H](C)CO)S2(=O)=O	2	.	-13	.	.
CN(C(=O)c1ccc(C#N)cc1)c1nnc(-c2ccccn2)s1	-20	-1	-4	25	12
COc1ccccc1N1CCN(C(=S)Nc2ccc(F)cc2)CC1	-15	1	3	-11	-3
CC(=C/c1ccccc1)/C=N/NC(=O)c1ccc2nc[nH]c2c1	-24	1	-1	-6	-25
CCCn1c(CCCNC(=O)c2ccccc2OC)nc2ccccc21	.	-1	.	.	2
CCN(C(=O)COC(=O)/C(C#N)=C/c1ccc(OC)cc1)C1CCS(=O)(=O)C1 (centres undefined)	2	0	-3	36*	-16
CCCN1C2CCCC1CC(NC(=S)Nc1ccc(OC)cc1)C2 (centres undefined)	-7	0	-19	-10	-4
COc1cc(OC)cc(C(=O)NC(=S)N2CCCCC2c2cccnc2)c1 (centres undefined)	-12	-1	-2	41*	5
CCOC(=O)C1=C(CN2CCN(c3cc(C)ccc3C)CC2)NC(=O)NC1c1ccc(Cl)cc1 (centres undefined)	.	0	.	.	-9
COc1ccccc1CCNC(=O)C(=O)NCC1OCCCN1S(=O)(=O)c1cc(C)ccc1C (centres undefined)	-11	-1	-2	34*	-1
CC(=O)OC1CC2(C)/C(=N\O)CCC2C2CCc3cc(O)ccc3C12 (centres undefined)	5	.	41*	.	.
CCn1c2ccc(OC)cc2c2nc3ccccc3nc21	-12	-1	-2	-6	31*
COc1ccc(-c2cc(C(=O)NCc3ccc(F)cc3)c3c(-c4ccc(F)cc4)[nH]nc3n2)cc1OC	.	0	.	.	7
CCOc1ccc(CCNC(=O)CSc2nnnn2-c2ccccc2)cc1OCC	.	-1	.	.	5
SMILES	D2 PAM-1	D2 ag-1	D2 ag-2	D2 antagonist	D2 PAM-2
CCNc1nc(NCC)nc(N/N=C/c2ccc(O)c(O)c2)n1	8	0	14	44*	2
O=C(NCC1CCCO1)c1cc(S(=O)(=O)N2CCOCC2)ccc1Cl (centres undefined)	-12	0	-4	-15	-3
COc1ccccc1NC(=O)c1ccc(NC(=O)COC(=O)C2CCCO2)cc1 (centres undefined)	5	0	4	41*	10
C/C(Cn1nnc([N+](=O)[O-])n1)=N\NC(=O)c1ccc(O)cc1O	59*	6	?	13	3
CC1CCC/C(=N/Nc2nc3ccccc3s2)C1 (centres undefined)	-8	-1	-12	-3	5
Nc1cc2c(cc1[N+](=O)[O-])OCCO2	-26	0	-3	47*	-8
CCc1ccc(C2CC(=O)c3c([nH]c(C(=O)OCCOc4ccccc4)c3C)C2)cc1 (centres undefined)	.	2	.	.	10
CCCCOC(=O)c1ccc(NC(=O)Cn2nnc3sc4c(c3c2=O)CCCC4)cc1	.	0	.	.	-8
NC(=O)c1ccc(NC(=O)CSc2nnc(C3CC3)n2C2CC2)cc1	2	.	3	.	.
Cc1[nH]c2ccc(C(=O)NCCCN3CCCCCC3)cc2c1C	-38	1	2	62*	-13
C[C@H]1CN([C@@H](C)CO)C(=O)CCCn2nncc2CO[C@@H]1CN(C)S(=O)(=O)c1cccc(F)c1	-2	.	-4	.	.
Cc1ccc(-c2noc(-c3cccnc3N(C)Cc3ccc(Cl)cc3)n2)cc1	.	2	.	.	2
COc1ccc(Br)cc1CNCc1c(C(=O)O)c(C)n(Cc2ccccc2C)c1C	.	0	.	.	4
FC(F)(F)c1ccc(Cl)c(N/N=C/c2ccc(N3CCOCC3)s2)c1	72*	.	?	.	.
CC(=O)c1ccc(S(=O)(=O)NCCC(=O)OCC(=O)NCCc2ccccc2)cc1	-4	0	-3	-7	-7
CCCOc1ccc(-c2c(C(=O)N/N=C/c3ccc(C)cc3)nnn2-c2nonc2N)cc1	1	6	-4	4	5
COc1ccc(NC(=O)c2cc(S(=O)(=O)N3CCOCC3)cn2C)c(OC)c1	-2	1	2	41*	-7
O=C1OC(N2CCN(C(=O)C3CCCO3)CC2)c2ccccc21 (centres undefined)	55*	0	3	-11	-5
COc1ccc2c(c1)sc1ncc(C(=O)NCc3cccc(C)c3)c(=O)n12	.	0	.	.	0
Cc1nn2c(=O)cc(COC(=O)c3ccccc3NC(=O)C(C)C)nc2s1	.	-1	.	.	-3
CCCC(=O)N(c1ccc2oc3c(c2c1)CCCC3)S(=O)(=O)c1ccc(CC)cc1	.	0	.	.	-4
CCN1/C(=C/C=C/c2oc3ccc(-c4ccccc4)cc3[n+]2CC)Oc2ccc(-c3ccccc3)cc21	-24	149*	-6	76*	-26
Cc1cccc([N+](=O)[O-])c1NC(=O)COC(=O)c1nc2nccc(C)n2n1	0	-1	0	52*	5
CCN1/C(=C/C=C/c2sc3ccccc3[n+]2CC)Sc2ccccc21	-23	.	-7	.	.
CC(=O)SCC[N+](C)(C)C	3	4	-6	36*	-3
O=C(CCc1ccccc1)NNC(=O)Nc1ccccc1	-5	-1	3	44*	-5
Cc1cc(NC2CCCCC2)nc2ccccc12	-14	-1	-4	44*	-19
O=C1N(CN2CCC3(CC2)OCCO3)c2ccccc2C12OCCCO2	-10	0	-3	4	6

High-throughput results deposited in PubChem by National Center for Advancing Translational Sciences (NCATS).
